According to PubChem BioAssay AID1211 (NMMLSC, 2008):
The source made the active and inactive calls. How the calls were made is not given here.

Molecular target: Estrogen receptor (Homo sapiens) (UniProt P03372)
Assay: ERalpha ligand binders by competition, primary screen, cell-based, Cos7 ERalpha-GFP, flow cytometry (AID 1211);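 further: 0% = DMSO vehicle wells and 100% = no E2-Alexa633 signal left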
Conditions: fluorescent ligand competition, stronger effect = higher value

Chain of Estrogen receptor (Homo sapiens) (P03372 whole entry, looked up): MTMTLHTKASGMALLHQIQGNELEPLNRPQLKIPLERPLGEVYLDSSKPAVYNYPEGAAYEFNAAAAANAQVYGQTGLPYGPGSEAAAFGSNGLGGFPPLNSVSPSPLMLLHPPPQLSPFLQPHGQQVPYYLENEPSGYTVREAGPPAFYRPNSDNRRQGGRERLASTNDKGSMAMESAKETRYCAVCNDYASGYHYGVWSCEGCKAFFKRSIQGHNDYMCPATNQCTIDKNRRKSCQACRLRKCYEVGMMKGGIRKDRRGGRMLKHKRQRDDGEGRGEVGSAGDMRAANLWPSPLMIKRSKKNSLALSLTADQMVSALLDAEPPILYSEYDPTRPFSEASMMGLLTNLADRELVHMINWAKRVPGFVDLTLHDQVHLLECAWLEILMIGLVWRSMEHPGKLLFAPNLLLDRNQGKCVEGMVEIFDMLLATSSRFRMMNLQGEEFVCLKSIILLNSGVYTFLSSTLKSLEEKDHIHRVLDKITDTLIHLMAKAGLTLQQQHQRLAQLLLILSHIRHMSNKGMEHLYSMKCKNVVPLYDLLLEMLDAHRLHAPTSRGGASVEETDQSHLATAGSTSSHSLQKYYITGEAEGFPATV

| Compound | inhibition of ligand binding (at 10 µM) | inhibition of ligand binding (binding inhibition, at 0.1 µM) [%] |
| --- | --- | --- |
| Cc1nc2sccn2c1-c1nc(-c2cc3ccccc3o2)cs1 | 4% (inactive) | 22 |
| C[C@@H]1O[C@@H](Oc2c(-c3cc(O)c(O)c(O)c3)oc3cc(O)cc(O)c3c2=O)[C@H](O)[C@H](O)[C@H]1O | 52% (inactive) | 26 |
| O=C1c2ccccc2NC(c2cccnc2)N1c1ccccc1F (stereo not drawn) | 14% (inactive) | 35 |
| Cc1ccc(Nc2nnc(SCC(=O)NCc3ccco3)s2)cc1 | 10% (inactive) | 12 |
| Cc1cnc(C(=O)OCC(=O)c2csc(N3CCCCC3)n2)cn1 | 17% (inactive) | 63 |
| Cc1ccnc(NS(=O)(=O)c2ccc(NC(=O)Cc3cccs3)cc2)n1 | 31% (inactive) | 63 |
| N=C1C(c2nc3ccccc3[nH]2)=C(O)CN1c1ccc(CC(=O)O)cc1 | 45% (active) | 96 |
| Cc1noc(C)c1S(=O)(=O)N(CC(=O)O)c1ccc2c(c1)OCO2 | 0% (inactive) | 3 |
| O=C(COC(=O)c1ccccc1)NCc1ccco1 | 29% (inactive) | 27 |
| O=S(=O)(NCCc1csc(-c2cccnc2)n1)c1ccc(Cl)s1 | 72% (active) | 35 |
| COc1ccc(-c2nnc(SCC(=O)/C(C#N)=C(\C)N)o2)cc1 | 40% (inactive) | 16 |
| CCOC(=O)c1cc2c(c(CSc3nc4ccccc4c(=O)n3Cc3ccco3)c1)OCOC2 | 46% (inactive) | 18 |
| COc1ccc(OC)c(N2C(=O)[C@@H]3C(c4ccccc4Cl)=NO[C@@H]3C2=O)c1 | 57% (inactive) | 24 |
| COc1cc2c(cc1O)C(Cc1ccc(O)cc1)NCC2 (stereo not drawn) | 34% (inactive) | 8 |
